Among the data in PubChem BioAssay AID738 (SRMLSC, 2007) are inhibition values, retold here.

In all, about 98,000 compounds went through this assay and about 4,900 (5%) were called active. Cut-off read from the data, not from the text of the source: active = inhibition above about 30%; inactive = the rest. Only a selection was taken, and actives are over-represented in it overall.

What is called inhibition is the drop in the measured response relative to a control, in per cent.

The experiment is described as follows: growth inhibition of yeast control strain, primary screen, counter-screen for post-Golgi transport modulator project (AID 738). The conditions noted are these: efflux-deficient yeast background strain, growth absorbance A615, 16 h; at 10 µM; active compounds read high.
Turning to `COc1ccc(OCC(=O)NCCc2ccc(S(N)(=O)=O)cc2)cc1`, the inhibition was -0.6% (inactive).

For `COc1cc(Cl)c(C)cc1NC(=O)CSc1nnc(-c2ccco2)n1CC(C)C`, the inhibition is 34% (active).

For `Brc1ccc(/C=N/N2CCN(C3c4ccccc4-c4ccccc43)CC2)s1`, the inhibition was -3.33% (inactive).

For `Cc1ccc(-c2noc(CSc3nnc(-c4ccncc4)n3-c3ccc(F)cc3)n2)cc1`, the inhibition is 38.4% (active).

As to `COc1cc(Cl)c(S(=O)(=O)N2CCN(Cc3ccc4c(c3)OCO4)CC2)cc1Cl`, the inhibition is 60.2% (active).

In the case of `O=C(CN1C(=O)CC(c2ccccc2)=Nc2ccccc21)NC1CCCCC1`, the inhibition was 7.73% (inactive).

`COc1cccc(N(CC(=O)N2CCc3ccccc3C2)S(C)(=O)=O)c1`: the inhibition was 2.59% (inactive).

As for `CCOc1cc2[nH]c(=O)n(CCC(=O)NCc3ccc(OC)cc3)c(=O)c2cc1OCC`, the inhibition is -0.15% (inactive).

`CCn1c(/C=C/c2ccc([N+](=O)[O-])o2)nc2ccccc2c1=O`: the inhibition is 68% (active).

As to `Cc1ccc(C(=O)N2CCCCCC2)cc1Br`, the inhibition was 16.6% (inactive).

Take `CC(C)c1cc(C(N)=O)c(NC(=O)c2cccc(COc3ccc(Br)cc3)c2)s1`: the inhibition was 15.8% (inactive).

Turning to `CCOC(=O)Cc1csc(NC(=O)CSc2nc(C)cc(=O)[nH]2)n1`, the inhibition was 3.73% (inactive).

As for `C=CCn1c(-c2ccc3[nH]c(C)c(C)c3c2)n[nH]c1=S`, the inhibition is 3.87% (inactive).

For the molecule `CCOc1cccc(SCc2noc(C(=O)NC(C)C)c2C(=O)O)c1`, the inhibition was -0.31% (inactive).

On to `N=c1c2c(-c3ccccc3)c(-c3ccccc3)oc2ncn1Cc1ccco1`, for which the inhibition is 26.2% (inactive).

In the case of `O=C1c2cccc3cc(Br)cc(c23)C(=O)N1Nc1ccccc1`, the inhibition is 12.1% (inactive).

On to `Cc1ccccc1NC(=S)Nc1cccc([N+](=O)[O-])c1`, for which the inhibition is -0.57% (inactive).

With `CCOc1ccc(OCC)c(-c2c(=O)n(OCc3ccc(Cl)cc3)c3ccccc3[n+]2[O-])c1`, the inhibition is 11.6% (inactive).

With `CN1CCN(S(=O)(=O)c2ccc(N3CCN(S(=O)(=O)c4cccs4)CC3)nc2)CC1`, the inhibition is 4.14% (inactive).

Turning to `Cc1[nH]n(-c2cccc(Cl)c2)c(=O)c1/C=N/n1c(C)nc2ccccc2c1=O`, the inhibition was 9.33% (inactive).

In the case of `Cc1ccc2cccc(S(=O)(=O)N3CCN(c4ccccc4F)CC3)c2n1`, the inhibition was 37.7% (active).

`O=C(Nc1ncc2c(n1)-c1ccccc1OC2)c1ccc(Cl)cc1`: the inhibition is 22.5% (inactive).

As for `O=C(Nc1ccccc1)O/N=C1\CCCCC1c1ccc([N+](=O)[O-])cc1[N+](=O)[O-]` (configuration not stated), the inhibition was 47.9% (active).

On to `Cc1cc(C)c2c(-n3cccc3)c(C(=O)NNS(=O)(=O)c3ccc(F)cc3)sc2n1`, for which the inhibition was 4.13% (inactive).

Regarding `Cc1cc(-c2ccccc2)n2nc(C)c(-c3ccccc3)c2n1`, the inhibition is 0.91% (inactive).

`Cn1cccc1Cc1nnc(SCC(=O)NCCc2ccccc2)n1-c1ccc(F)cc1`: the inhibition was 2.46% (inactive).

Consider `Cc1cccc(NC(=O)CN2CCCN(S(=O)(=O)c3ccc(Br)s3)CC2)c1`, for which the inhibition is 41.2% (active).

Regarding `CC(=O)N1CCN(c2cccc(C)c2C)CC1`, the inhibition was 3.94% (inactive).

Take `O=C(CSc1nnc(-c2cccs2)n1-c1ccccc1)N1CCN(C(=O)c2ccco2)CC1`: the inhibition was 37.9% (active).

`CN1CCN(c2ccc(NC(=O)COc3ccc(Cl)cc3Cl)cc2)CC1`: the inhibition is 5.47% (inactive).

With `CC(=O)N1CCN(C(=O)Nc2cccc(C(F)(F)F)c2)CC1`, the inhibition is -1.91% (inactive).

As to `O=C(C(NS(=O)(=O)c1cccc2nsnc12)c1ccccc1)N1CCN(c2ccccc2)CC1` (configuration not stated), the inhibition is 2.02% (inactive).

As to `CCCCN(CC)C(=O)CN(C)S(=O)(=O)c1cccc2nsnc12`, the inhibition is 7.72% (inactive).

In the case of `Cc1nnc(SCC(=O)N2CCN(c3ccccc3)CC2)n1-c1ccccc1`, the inhibition was 2.49% (inactive).

`CCOC(=O)C(C(=O)OCC)C(C#N)c1ccccc1` (configuration not stated): the inhibition is 30.5% (active).

Turning to `CCC(C)NC(=O)CCCc1ccccc1` (configuration not stated), the inhibition was 28.4% (inactive).

On to `Cc1cc2cc(CN(Cc3cccs3)Cc3nnnn3CC3CCCO3)c(=O)[nH]c2cc1C` (configuration not stated), for which the inhibition is 37.9% (active).

For `CSc1ccc(C#N)cc1NC(=O)c1cccc(Cl)c1`, the inhibition is 15.8% (inactive).

On to `COC(=O)c1[nH]c2ccccc2c1NC(=O)CN1CCCc2ccccc21`, for which the inhibition was 43.4% (active).

On to `COc1ccc2c(c1)CCc1c(C(=O)N3CCCC3)noc1-2`, for which the inhibition was -1.03% (inactive).

In the case of `CCCCNC(=O)C(=O)c1ccccc1NC(C)=O`, the inhibition is 7.01% (inactive).

Take `COC(=O)Nc1c(C)n(C)n(-c2ccccc2)c1=O`: the inhibition is 6.08% (inactive).

In the case of `Cn1cnc([N+](=O)[O-])c1Sc1ccccc1`, the inhibition was 7.56% (inactive).

Take `CCOc1cc(C(=O)Nc2ncccn2)cc(OCC)c1OCC`: the inhibition is -2.73% (inactive).

On to `Cc1nn(CC(=O)Nc2nc3ccccc3s2)c(C)c1[N+](=O)[O-]`, for which the inhibition is -2.54% (inactive).

For the molecule `NS(=O)(=O)c1cccnc1Nc1cccc(Cl)c1`, the inhibition was 7.66% (inactive).

In the case of `CCOC(=O)N1CCN(C(=O)C2CCN(c3ncnc4c3sc3cccc(F)c34)CC2)CC1`, the inhibition is 2.07% (inactive).

Take `O=C1Cc2ccccc2Sc2ccc(Cl)cc21`: the inhibition is 7.76% (inactive).

On to `Cc1cc(C)cc(OCC(=O)Nc2nc3ccc([N+](=O)[O-])cc3s2)c1`, for which the inhibition was 11.7% (inactive).

In the case of `COC(=O)NC1(C(F)(F)F)NC(=O)N(C2CCCCC2)C1=O` (configuration not stated), the inhibition is -7.51% (inactive).

Turning to `Cn1c(=O)c(C(=O)Nc2ncccn2)c(O)c2ccccc21`, the inhibition is 44.2% (active).

Turning to `CCC(=O)N(Cc1ccccc1)c1ccccn1`, the inhibition is 1.04% (inactive).

For the molecule `Cc1c(C(=O)NCc2ccccc2)cnn1-c1ccccc1`, the inhibition is 9.12% (inactive).

For the molecule `Cc1ccc(SCC(=O)c2sc(-c3ccccc3)nc2C)cc1`, the inhibition is -6.19% (inactive).

For `CCCCCCC(=O)Nc1nc(C)c(-c2csc(Nc3cc(Cl)ccc3OC)n2)s1`, the inhibition is 0.3% (inactive).

With `COCCCNC(NC(=O)c1ccc(C)cc1)C(Cl)(Cl)Cl` (configuration not stated), the inhibition is -2.93% (inactive).

Turning to `O=C(CNC(=O)c1cc2c(s1)CCC2)Nc1ccccc1Br`, the inhibition was -4.14% (inactive).

Consider `COc1cc(C(O)c2nc3ccccc3n2C)cc(OC)c1OC` (configuration not stated), for which the inhibition was 41.1% (active).

As for `Cn1c(=O)n(C)c2cc(S(=O)(=O)N3CCCc4ccccc43)ccc21`, the inhibition is -3.51% (inactive).

`Cc1ccc(NC(=O)COc2ccc(-n3ccnc3)cc2)cc1Cl`: the inhibition was 34.5% (active).

Take `CCOC(=O)N1CCN(C(=O)CN(c2ccc(C)c(C)c2)S(=O)(=O)c2ccccc2)CC1`: the inhibition was -2.62% (inactive).

For `COc1ccc(-c2nc3ccccc3n2CCC(C)C)cc1OC`, the inhibition is 44.3% (active).

For `Cc1cccc(Cn2c(SCCO)nc3c2c(=O)n(C)c(=O)n3C)c1`, the inhibition is 3.8% (inactive).

Take `O=C(NCC1CCC(C(=O)O)CC1)OCc1ccccc1` (configuration not stated): the inhibition was 8.23% (inactive).

With `COc1ccccc1CNC(=O)c1ccc(SC)cc1OC`, the inhibition was 17.5% (inactive).

As to `Cn1c(CO)cnc1SCc1ccccc1`, the inhibition is 9.24% (inactive).

In the case of `CCOC(=O)N1CCN(C(c2cccnc2)c2ccc3cccnc3c2O)CC1` (configuration not stated), the inhibition was 1.65% (inactive).

With `COc1ccc(CNC(=O)C2CCC(CNc3c(N4CCOCC4)c(=O)c3=O)CC2)cc1` (configuration not stated), the inhibition is 3.7% (inactive).

On to `Cc1cccc(CSc2nnc(Cn3c(=O)sc4ccccc43)n2C)c1`, for which the inhibition was 13.1% (inactive).

Consider `O=C(c1ccccn1)c1ncc(C(F)(F)F)cc1Cl`, for which the inhibition is 5.57% (inactive).

Turning to `N/C(=N\OC(=O)Nc1ccc(Cl)c(Cl)c1)c1ncc(C(F)(F)F)cc1Cl`, the inhibition is 13.3% (inactive).

As for `Cc1ccc(-c2n[nH]c(=S)n2/N=C/c2cc3c(cc2[N+](=O)[O-])OCO3)cc1`, the inhibition is -11.7% (inactive).

Turning to `Clc1ccc(-c2cc(COc3ccccc3)no2)cc1Cl`, the inhibition is 5.93% (inactive).

Consider `O=C(NCCCN1CCOCC1)c1cc2c(s1)CCC2`, for which the inhibition was -14.4% (inactive).

As for `COc1cc(OC)c(NC(=O)c2ccc(Br)o2)cc1Cl`, the inhibition was 2.65% (inactive).

Consider `CC1CCc2c(sc(NC(=O)c3ccc(Cn4cc(Br)cn4)o3)c2C(N)=O)C1` (configuration not stated), for which the inhibition was 10.8% (inactive).

For the molecule `CSCc1cc(N(C)C)nc(SCc2ccc(Cl)cc2Cl)n1`, the inhibition was 15% (inactive).

On to `c1ccc(CSc2ncnc3c2sc2nc(N4CCOCC4)c4c(c23)CCCC4)cc1`, for which the inhibition was 10.3% (inactive).

On to `Cc1cccc(C)c1NC(=O)CCS(=O)(=O)c1cccc2nsnc12`, for which the inhibition is 9.17% (inactive).

Turning to `Cc1[nH]n(-c2ccccc2)c(=O)c1CCOC(=O)c1ccc(C(F)(F)F)cc1`, the inhibition is 33.5% (active).

`Cc1cccc2cc(CN(Cc3ccc4c(c3)OCO4)Cc3nnnn3C3CCCC3)c(=O)[nH]c12`: the inhibition is 20.4% (inactive).

Turning to `CC1(C)CC(=O)C2=C(C1)N=C1SCCC(=O)N1C2c1ccc(C(F)(F)F)cc1` (configuration not stated), the inhibition is 10.4% (inactive).

`N/C(=N\OC(=O)CCc1ccccc1)c1ccc(Cl)cc1`: the inhibition was 16.6% (inactive).

On to `CCOc1ccc(NC(=O)N(CCC(C)C)C(C)c2ccco2)cc1` (configuration not stated), for which the inhibition is 14.1% (inactive).

In the case of `COc1cccc(N2CCN(C(=O)Nc3ccc4c(c3)NC(=O)CO4)CC2)c1`, the inhibition was 4.59% (inactive).

Regarding `O=C(N/N=C/c1ccc(O)c(O)c1)C1c2ccccc2Oc2ccccc21`, the inhibition was 2.52% (inactive).

As for `O=C(O)C1C2C=CC(C2)C1C(=O)N1CCN(CCO)CC1` (configuration not stated), the inhibition was 7.62% (inactive).

On to `Cc1nc2ccccc2c(=O)n1CCCn1ccnc1`, for which the inhibition is 1.67% (inactive).

For `CCCCn1c(=S)[nH]c2cc(S(=O)(=O)N3CCCCC3)ccc21`, the inhibition was 6.51% (inactive).

`CCC(c1nnnn1C1CCCC1)N(Cc1cccs1)Cc1cc2cccc(C)c2[nH]c1=O` (configuration not stated): the inhibition was 38.6% (active).

For `Cc1nn(CCOc2ccccc2)c(=O)n1-c1ccccc1F`, the inhibition was 14% (inactive).

With `CC1(C)Cc2ccccc2-c2nc(CN3CCOCC3)[nH]c(=O)c21`, the inhibition is 15.4% (inactive).

As for `CCOC(=O)c1nc(N)sc1C(=O)OCC`, the inhibition was -8.73% (inactive).

In the case of `N/C(=N\OC(=O)c1cc(-c2ccccc2)nc2ccccc12)c1ccncc1`, the inhibition was 13.9% (inactive).

As for `CCn1c(SCc2ccc(C)cc2)nnc1-c1nn(-c2ccccc2)ccc1=O`, the inhibition was 28.2% (inactive).

For `O=C(NC1CC1)c1ccc2c(c1)NC(=O)c1ccccc1S2`, the inhibition is -5.47% (inactive).

On to `O=C(Cn1cc2c(n1)CCCCC2)NCCN1CCOCC1`, for which the inhibition is -2.81% (inactive).
